Source: the supplement of paper PMC9950053
Counter-ions that a name gives are not always drawn.

system: Danio rerio larvae (5 dpf); test: excitability (activity period 17 minus period 16, 1-s interval sound) minus DMSO control (percentage points); higher = more acoustic excitability than DMSO larvae; conditions: 10 µM; exposure time: 3 h pre-incubation + 3 h imaging
Experimental: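 Wild-type 5 dpf zebrafish larvae (n=48 per drug, 96-well plates, 28.5 °C) were exposed to Tocris FDA-approved library compounds at 10 µM (0.1% DMSO) for 3 h before and 3 h during imaging. Images were taken every 6 s during visual (moving coloured lines) and acoustic stimuli, and larvae were tracked with the DeepLabCut-based Z-LaP Tracker. Each behavioural measure is the treated-group mean minus the DMSO vehicle control mean (n=844), in percentage points. This mapping covers compounds with 4-character plate codes.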

SMILES	excitability
CC(C)Nc1cccnc1N1CCN(C(=O)c2cc3cc(NS(C)(=O)=O)ccc3[nH]2)CC1 [Delavirdine mesylate]	2.93
COc1c(C)c2c(c(O)c1C/C=C(\C)CCC(=O)OCCN1CCOCC1)C(=O)OC2 [Mycophenolate mofetil]	4.14
Nc1ncn([C@@H]2O[C@H](CO)[C@@H](O)[C@H]2O)c(=O)n1 [5-Azacytidine]	-2.47
CS(=O)(=O)CCNCc1ccc(-c2ccc3ncnc(Nc4ccc(OCc5cccc(F)c5)c(Cl)c4)c3c2)o1 [Lapatinib]	15.5
COc1cc2ncnc(Nc3ccc(F)c(Cl)c3)c2cc1OCCCN1CCOCC1 [Iressa]	19.5
CCOC(=O)c1ncn2c1CN(C)C(=O)c1cc(F)ccc1-2 [Flumazenil]	2.65
CN1CCN(CCCN2c3ccccc3Sc3ccc(Cl)cc32)CC1 [Prochlorperazine dimaleate]	27.2
CC(C)(C#N)c1cc(Cn2cncn2)cc(C(C)(C)C#N)c1 [Anastrozole]	3.43
O=c1[nH]c(=O)n([C@H]2C[C@H](O)[C@@H](CO)O2)cc1C(F)(F)F [Trifluorothymidine]	4.38
Nc1ncn([C@H]2C[C@H](O)[C@@H](CO)O2)c(=O)n1 [Decitabine]	8.23
CC(=O)NC[C@H]1CN(c2ccc(N3CCOCC3)c(F)c2)C(=O)O1 [Linezolid]	6.87
CN(C)CC/C=C1/c2ccccc2COc2ccc(CC(=O)O)cc21 [Olopatadine hydrochloride]	5.43
CCN(Cc1ccncc1)C(=O)C(CO)c1ccccc1 (stereo not given) [Tropicamide]	-2.02
CC(C)C(=O)Nc1ccc([N+](=O)[O-])c(C(F)(F)F)c1 [Flutamide]	-5.48
CN1CC(=O)N2[C@H](c3ccc4c(c3)OCO4)c3[nH]c4ccccc4c3C[C@@H]2C1=O [Tadalafil]	5.81
CN1CCC[C@@H]1Cc1c[nH]c2ccc(CCS(=O)(=O)c3ccccc3)cc12 [Eletriptan hydrobromide]	6.84
CN(C)CCC[C@@]1(c2ccc(F)cc2)OCc2cc(C#N)ccc21 [Escitalopram oxalate]	14.5
NC(=O)c1ncn([C@@H]2O[C@H](CO)[C@@H](O)[C@H]2O)n1 [Ribavirin]	3.28
NC(=O)N1c2ccccc2C=Cc2ccccc21 [Carbamazepine]	1.07
CC(C)[C@H]1CC[C@H](C(=O)N[C@H](Cc2ccccc2)C(=O)O)CC1 [Nateglinide]	2.5

SMILES	excitability
CC(c1cc2ccccc2s1)N(O)C(N)=O (stereo not given) [Zileuton]	6.27
COc1cc2nc(N3CCN(C(=O)c4ccco4)CC3)nc(N)c2cc1OC [Prazosin hydrochloride]	16.4
COc1ccccc1OCCNCC(O)COc1cccc2[nH]c3ccccc3c12 (stereo not given) [Carvedilol]	22.5
Clc1ccccc1C(c1ccccc1)(c1ccccc1)n1ccnc1 [Clotrimazole]	11.3
Nc1nc(F)nc2c1ncn2[C@@H]1O[C@H](CO)[C@@H](O)[C@@H]1O [Fludarabine]	1.97
CC(C)N(CCCCOCC(=O)NS(C)(=O)=O)c1cnc(-c2ccccc2)c(-c2ccccc2)n1 [Selexipag]	5.98
Cc1ccc(N(CC2=NCCN2)c2cccc(O)c2)cc1 [Phentolamine Mesylate]	15.6
CCc1ccc(CCOc2ccc(CC3SC(=O)NC3=O)cc2)nc1 (stereo not given) [Pioglitazone hydrochloride]	9.48
COc1ccc(Cl)cc1C(=O)NCCc1ccc(S(=O)(=O)NC(=O)NC2CCCCC2)cc1 [Glibenclamide]	2.33
CN1CC2c3ccccc3Oc3ccc(Cl)cc3C2C1 (stereo not given) [Asenapine maleate]	14.2
Cc1c(-c2ccc(O)cc2)n(Cc2ccc(OCCN3CCCCCC3)cc2)c2ccc(O)cc12 [Bazedoxifene acetate]	15.4
CC(C)c1ccc2oc3nc(N)c(C(=O)O)cc3c(=O)c2c1 [Amlexanox]	5.26
CC/C(=C(\c1ccccc1)c1ccc(OCCN(C)C)cc1)c1ccccc1 [Tamoxifen citrate]	4.81
COC(c1ccccc1)(c1ccccc1)[C@H](Oc1nc(C)cc(C)n1)C(=O)O [Ambrisentan]	-1.02
CCOC(=O)[C@H](CCc1ccccc1)N[C@@H](C)C(=O)N1[C@H](C(=O)O)C[C@@H]2CCC[C@@H]21 [Ramipril]	6.38
CCC(=O)O[C@]1(C(=O)SCF)[C@H](C)C[C@H]2[C@@H]3C[C@H](F)C4=CC(=O)C=C[C@]4(C)[C@@]3(F)[C@@H](O)C[C@@]21C [Fluticasone propionate]	3.16
CCOc1cc(CC(=O)N[C@@H](CC(C)C)c2ccccc2N2CCCCC2)ccc1C(=O)O [Repaglinide]	9.5
CCOC(=O)N1CCC(=C2c3ccc(Cl)cc3CCc3cccnc32)CC1 [Loratidine]	-3.25
Cc1nc(-c2ccc(OCC(C)C)c(C#N)c2)sc1C(=O)O [Febuxostat]	-0.805
CC(C)n1c(/C=C/C(O)CC(O)CC(=O)O)c(-c2ccc(F)cc2)c2ccccc21 (stereo not given) [Fluvastatin sodium]	3.75
